Bioassay records deposited in PubChem by National Center for Advancing Translational Sciences (NCATS).
Most compounds without a hit are left out; they make up all but 2.9% or so of the library.
Integrin act MD – activates integrin-mediated alleviation for muscular dystrophy; hit rate 0.064% among 350,000; alpha7betagal myoblasts, beta-gal FDG fluorescence, 48 h; Potency, µM (top dose mostly 38.3 µM), inactives show at the highest dose activation, actives largely listed as activators; active means well fitted activation curve with a large enough effect; inconclusive means small, poorly fitted or top-dose-only effect; inactive means no such curve, though single readings can be large or run the other way;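 further: potency means the concentration at half of the fitted maximal effect; 100% = response of the positive control SU9516; nearly all actives have a fitted effect of over 60% in size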
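Alpha7betagal+/- myoblasts (passage 13) were plated 16-24 hr, then exposed to compounds (1:260 dilution of DMSO stock) for 48 hours at 37C. After MPER lysis, β-galactosidase reporter activity was read as FDG fluorescence (ex 480/em 540) after 30 minutes.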
D3 antag – antagonists of human D3 dopamine receptor | max response, negative = inhibition, % | AID 652054 | D3R cells, DiscoveRx beta-arrestin luminescence, antagonist mode; active compounds read low | P35462 | hit rate 2.5% among 360,000; in the data active means max response below about -50%; inconclusive means no clear call, values can overlap the other calls; further: on the % scale 0 is the no-effect control and ±100 the full control effect
Target sequence (P35462 whole entry, looked up): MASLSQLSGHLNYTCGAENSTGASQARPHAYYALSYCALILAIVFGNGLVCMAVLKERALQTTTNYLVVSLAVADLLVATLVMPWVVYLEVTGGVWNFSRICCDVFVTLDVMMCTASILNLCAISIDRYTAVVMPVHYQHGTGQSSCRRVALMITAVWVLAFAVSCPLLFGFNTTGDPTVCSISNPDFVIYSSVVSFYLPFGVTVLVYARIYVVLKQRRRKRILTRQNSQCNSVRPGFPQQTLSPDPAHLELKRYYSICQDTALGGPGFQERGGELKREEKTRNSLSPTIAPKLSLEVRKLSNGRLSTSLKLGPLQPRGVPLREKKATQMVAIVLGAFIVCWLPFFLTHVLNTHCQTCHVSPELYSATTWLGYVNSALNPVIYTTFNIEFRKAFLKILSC
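Cells plated overnight at 1500 cells/well, then exposed to library compounds with dopamine controls for 90 minutes at 37 degrees C. DiscoveRx reagent added for 30–60 minutes at room temperature; luminescence read, quantitative HTS format.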
D3 ag – D3 dopamine receptor (human) agonism; D3R DiscoveRx beta-arrestin cells, luminescence, 90 min; max activation, %; hit rate 0.58% among 410,000; AID 652048; in the data active means max activation above about 30%; further: 0% is about no effect
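Agonist mode: compounds and dopamine controls were applied to plated cells for 90 min at 37 degrees C after an overnight attachment at 1500 cells/well. Luminescent read-out followed 30 - 60 minutes at room temperature with DiscoveRx detection reagent.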
* hit, by the source's call; [ ] = another dose, or the depositor's remark.

COc1cc(C(=O)NCCC2=CCCCC2)cc(OC)c1OC was read as Integrin act MD -15%, D3 antag -62* and D3 ag -8.
For Cc1cccc(N2CCN(C(=O)C3CCCN(S(=O)(=O)c4c(C)noc4C)C3)CC2)c1C (centres undefined) the results were Integrin act MD -7%, D3 antag -6 and D3 ag 67*.
For CN1CCN(C(=O)N2c3ccccc3C=Cc3ccccc32)CC1 the results were Integrin act MD 22%, D3 antag inconclusive and D3 ag -16.
`COCCC(=O)N1CCCC(C(=O)c2ccccc2SC)C1` (centres undefined) gave Integrin act MD -4%, D3 antag -59* and D3 ag -6.
Oc1ccc(N=Nc2n[nH]c(-c3ccc(Cl)cc3)n2)cc1 was read as Integrin act MD 6%, D3 antag 8 and D3 ag -2.
`O=c1nc2ccccc2c2n1CC(CN1CCN(c3ccc(F)cc3)CC1)N2` (centres undefined) gave Integrin act MD 30%, D3 antag -21 and D3 ag -14.
`Cc1ccc(C)c(OCCCCn2ccnc2)c1` gave Integrin act MD 13%, D3 antag 3 and D3 ag 14.
For Cc1ccc(OCC(=O)NNC(=O)C2CCN(c3ncnc4sc(C)c(C)c34)CC2)cc1 the results were Integrin act MD 5%, D3 antag 20 and D3 ag 37*.
`CN(CCNC(=O)c1ccc(CS(=O)(=O)c2ccc(Br)cc2)o1)CCc1ccccc1` gave Integrin act MD -23%, D3 antag -55* and D3 ag -14.
COCCOCC(O)CN1CCN(c2ccc(C)cc2)CC1 (centres undefined) was read as Integrin act MD 19%, D3 antag -62* and D3 ag -14.
COc1ccc(CN2C(=O)C(CC(C)C)Nc3ncnc(N4CCN(c5ccccc5)CC4)c32)cc1 (centres undefined) was read as Integrin act MD -12%, D3 antag -10 and D3 ag -8.
For CCOC(=O)N1CCN(C(=O)CNC(=O)c2nn(-c3ccc(OC)c(OC)c3)c(=O)c3ccccc23)CC1 the results were Integrin act MD inconclusive, D3 antag 10 and D3 ag 54*.
For COc1ccc(CSCC(=O)NN=C2CCN(C)CC2)cc1 the results were Integrin act MD 11%, D3 antag 18 and D3 ag -6.
Screening NS(=O)(=O)c1ccc(CCNC(=O)C2CCN(S(=O)(=O)c3c(Cl)cccc3Cl)CC2)cc1 returned Integrin act MD 0%, D3 antag 11 and D3 ag -1.
Cc1ccc(N(CC(=O)NCCSc2ccccn2)S(=O)(=O)c2ccc(F)cc2)cc1 was read as Integrin act MD 2%, D3 antag 0 and D3 ag 10.
`C=CC[C@@H](CC(=O)N(CCO)Cc1ccccc1)C(=O)N[C@@H](C)COC(=O)[C@@H](CC=C)CC(=O)OC(C)(C)C` gave Integrin act MD 35%, D3 antag 17 and D3 ag 4.
For OC(CNCC1COc2ccccc2O1)COCc1cccs1 (centres undefined) the results were Integrin act MD -29%, D3 antag -71* and D3 ag -30.
CC1=CC(=O)C(Sc2ccc(C)cc2)=CC1=O was read as Integrin act MD -62%, D3 antag -92* and D3 ag -13.
For Cn1cc(CNC(=O)Nc2ccc3c(c2)OCO3)cn1 the results were Integrin act MD -31%, D3 antag 20 and D3 ag 1.
O=C(CN1C(=O)c2ccccc2C1=O)N(CCO)Cc1ccccc1 was read as Integrin act MD 11%, D3 antag 3 and D3 ag 3.
Screening COc1ccc(OC)c(C(C)NS(=O)(=O)c2cccs2)c1 (centres undefined) returned Integrin act MD 28%, D3 antag 10 and D3 ag -4.
Screening N#Cc1ccc(C23CC4(C2)[C@H](CN(CC2CCCCC2)[C@@H]4c2ccccc2)C3c2ccccc2)cc1 (some centres undefined) returned Integrin act MD -1%, D3 antag 22 and D3 ag 5.
CCc1ccc(NC(=O)C(=O)NCCN2CCN(C(=O)c3ccco3)CC2)cc1 was read as Integrin act MD 11%, D3 antag 25 and D3 ag 73*.
For COc1ccc(C2=CC3=C(Br)C(=O)C(C)(OC(=O)c4cccs4)C(=O)C3=CO2)cc1 (centres undefined) the results were Integrin act MD 1%, D3 antag -55* and D3 ag 10.
CCc1ccc2c(CN3CCN(S(=O)(=O)c4ccccc4F)CC3)cc(=O)oc2c1 was read as Integrin act MD -3%, D3 antag 4 and D3 ag -9.
For COc1ccc(N2CCN(C(=O)C(=O)c3cn(CC(=O)N4CCCC4)c4ccccc34)CC2)cc1 the results were Integrin act MD -29%, D3 antag 15 and D3 ag 6.
Cc1cc(Cl)ccc1OCc1n[nH]c(=S)n1C1CCCCC1 was read as Integrin act MD -5%, D3 antag -64* and D3 ag -3.
Screening CN(Cc1ccccc1)C1(CNC(=O)CCC(F)(F)F)Cc2ccccc2C1 returned Integrin act MD 2%, D3 antag 9 and D3 ag -7.
`O=[N+]([O-])c1ccc(C(O)CN2CCOCC2)cc1` (centres undefined) gave Integrin act MD -1%, D3 antag 8 and D3 ag 5.
For Cc1cccc(OCC(=O)NNS(=O)(=O)c2ccccc2F)c1 the results were Integrin act MD 7%, D3 antag 3 and D3 ag -6.
For c1ccc(-c2csc3ncnc(NCCCN4CCOCC4)c23)cc1 the results were Integrin act MD -37%, D3 antag -2 and D3 ag -12.
`CC(=O)C1=C(C)NC(SCC(=O)c2ccc(Cl)cc2)=C(C#N)C1c1ccco1` (centres undefined) gave Integrin act MD -24%, D3 antag 16 and D3 ag 15.
O=C(CN(c1ccc([N+](=O)[O-])cc1)S(=O)(=O)c1ccccc1)N1CCCCC1 was read as Integrin act MD -4%, D3 antag 25 and D3 ag -12.
`Cc1c(Cl)cccc1N=Cc1ccc([N+](=O)[O-])s1` gave Integrin act MD -13%, D3 antag -51* and D3 ag -29.
`COc1cccc(N2CCN(Cc3ccco3)CC2)c1` gave Integrin act MD 6%, D3 antag -6 and D3 ag 0.
`COc1ccc(OCCSc2ncccn2)cc1` gave Integrin act MD 1%[7.66 µM], D3 antag -17 and D3 ag -3.
CC(NC(=O)C1CCC1)c1ccc(Cl)cc1 (centres undefined) was read as Integrin act MD 7%, D3 antag 3 and D3 ag -4.
COc1ccc(-c2nn(CC(=O)NCCc3ccccc3)c(=S)n2C)cc1 was read as Integrin act MD -48%, D3 antag 9 and D3 ag -7.
For O=C(c1ccco1)N1CCN(CCOCCOc2cccc3ccccc23)CC1 the results were Integrin act MD -29%, D3 antag -6 and D3 ag 89*.
`Cc1cc(C)c2oc(C(=O)Nc3ccc(S(=O)(=O)Nc4ncccn4)cc3)cc(=O)c2c1` gave D3 ag 10.
Screening CC(C)NC(=O)Cn1c(SCC(=O)N2c3ccccc3CC2C)nc2ccccc21 (centres undefined) returned Integrin act MD -17%, D3 antag -4 and D3 ag -7.
Screening COc1ccc2c(CNCCc3ccco3)c(C(=O)O)n(Cc3ccc(C)cc3)c2c1 returned D3 ag 0.
`COc1ccc2c(CC(=O)OCC(=O)N(C)c3c(N)n(Cc4ccccc4)c(=O)[nH]c3=O)coc2c1` gave Integrin act MD 7%, D3 antag -18 and D3 ag 0.
Screening CCN1CCN(c2ncc(C(=O)N3CCCc4ccccc43)c3ccccc23)CC1 returned Integrin act MD -41%, D3 antag -69* and D3 ag 4.
